# High-throughput results (PubChem)
# HSD17B inhib: blocks hydroxysteroid 17-beta dehydrogenase activity; Q99714; recombinant HSD17B10, NADH fluorescence kinetic; Potency, µM (highest dose often 57.1 µM), inactives show at the top dose activity change, negative = inhibition, actives largely listed as inhibitors; 75,000 tested, 7.6% active;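 further: the protocol describes HADH2 (HSD17B10) and not the HSD17B4 of the title; potency means the concentration at half of the fitted maximal effect; on the % scale 0 is the no-effect control and ±100 the full control effect; nearly all actives have a fitted effect of over 70% in size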
#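 20 nM HADH2, pH 9.0 Tris/Tween; cpd preinc 15 min RT; start w/ 1 mM NAD+ + 90 uM b-hydroxybutyryl-CoA; kinetic fluor ex360/em450 q30s x 4 min; delta last-first.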
# 4-MU autofl: compound fluoresces in the 4-MU spectral region; compound autofluorescence, 340/450 nm, 4-MU equivalents; active compounds read high; max dye-equivalent concentration, M; 59,000 tested, 11% active; in the data active means max dye-equivalent concentration above about 10 nM; inconclusive means mostly about 1.1 nM to 9.6 nM
#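 Intrinsic fluorescence at 340/450 nm (ex/em) was read after 15 min at room temperature in pH 8.0, 100 mM Tris. Each compound concentration expressed as 4-MU-equivalent concentration from a six-point 4-MU standard series on each plate.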
# CRE-bla Fsk: modulators of forskolin-stimulated CRE signaling in CHO cells. CHO CRE-bla reporter (cAMP response element driving beta-lactamase), forskolin EC10, beta-lactamase ratio. Potency, µM (highest dose often 38.2 µM), inactives show at the highest dose activity change, negative = inhibition, hits mostly activators. 71,000 tested, 2.5% active; active means well fitted activation curve with a large enough effect in the signal ratio, with a control signal flat, not every such curve was filed as active; inconclusive means small, poorly fitted or top-dose-only effect, or effect the other way, or a change in a side signal; the % refers to the signal ratio; further: potency means the concentration at half of the fitted maximal effect; % of control where 0% means no effect
#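 Beta-lactamase reporter under a cAMP responsive element in CHO cells; compounds tested in titration series against EC10 NKH 477, 3 h at 37 °C. Read-out: CCF4 FRET ratio 460nm/530nm (excitation 405nm) giving %Activity, fitted to AC50.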
# HADH2 inhib: inhibitors of human HADH2 dehydrogenase; Q99714; recombinant HADH2, NADH fluorescence, beta-hydroxybutyryl-CoA; Potency, µM (doses to about 57.1 µM), without a hit: at the highest dose activity change, negative = inhibition, hits mostly inhibitors; 73,000 tested, 3.4% active; AID 886; further: potency means the concentration at half of the fitted maximal effect; on the % scale 0 is the no-effect control and ±100 the full control effect; nearly all actives have a fitted effect of over 60% in size
# Target sequence (Q99714 whole entry, looked up, one chain of several): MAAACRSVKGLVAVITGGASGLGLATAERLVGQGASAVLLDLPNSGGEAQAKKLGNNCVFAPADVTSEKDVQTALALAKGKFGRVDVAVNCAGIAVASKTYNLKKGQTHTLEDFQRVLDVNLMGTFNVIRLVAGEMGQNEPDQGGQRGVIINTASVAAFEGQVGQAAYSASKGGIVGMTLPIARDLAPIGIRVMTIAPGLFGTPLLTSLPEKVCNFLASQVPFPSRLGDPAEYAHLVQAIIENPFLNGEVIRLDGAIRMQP
#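 E. coli-expressed His-tagged HADH2 tested at 20 nM in alkaline Tris buffer (pH 9.0); oxidation of 90 uM beta-hydroxybutyryl-CoA with 1 mM NAD+ tracked fluorimetrically for 4 min.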
# AID923: qHTS Assay for Allosteric/Competitive Inhibitors of Caspase-1: Spectroscopic Profiling in AFC Spectral Region; compound fluorescence, AFC spectral region (405/520 nm); Potency, µM (doses to about 57.5 µM), inactives show at the highest dose fluorescence increase, hits mostly activators; 75,000 tested, 1.1% active; AID 923, 2007; further: potency means the concentration at half of the fitted maximal effect; 0% is about no effect
#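 Baseline compound fluorescence (AFC region, 405 nm ex/520 nm em) taken from the intercept of kinetic reads with 50 nM caspase-1 and 5 uM Ac-WEHD-AFC; normalized to an on-plate AFC standard curve; compounds titrated up to 57 uM.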
# A350 fluor: A350 region autofluorescence; Compound autofluorescence, 340/450 nm, Alexa 350 dye-equivalents; active compounds read high; max dye-equivalent concentration, M; 59,000 tested, 11% active; in the data active means max dye-equivalent concentration above about 10 nM; inconclusive means mostly about 1.1 nM to 9.6 nM
# Numbers without * were called inactive; i = inactive; ? = inconclusive; / = no result given; [ ] = dose if it differs, or a comment. This is a sample that favours compounds with a hit; in the whole collection about 14% have one here. Unless noted, the call rests on the fitted dose curve; in most records, active means well fitted curve in the direction sought with a large enough effect; inconclusive means small, poorly fitted or top-dose-only effect, or another doubt; inactive means no such curve, though single readings can be large; an effect the other way counts as inactive or inconclusive.
SMILES,HSD17B inhib,4-MU autofl,CRE-bla Fsk,HADH2 inhib,AID923,A350 fluor
O=C1c2oc3ccc(Cl)cc3c(=O)c2C(c2cccnc2)N1Cc1ccco1 (centres undefined),-16.3%,1.1e-08M*,13.5%,?,2.9%,1.11e-08M*
O=C(c1cccc(F)c1)N1CCC2(CC1)CN(C(c1ccccc1)c1ccccc1)C2,2.3%,i,3.3%,6.4%,0.5%,i
c1ccc2nc3[nH]cnc3nc2c1,31.6µM*,1.84e-07M*,5.6%,?,-0.4%,1.95e-07M*
COc1cc(C(=O)Nc2ccc(-c3nc4cc(C)ccc4o3)c(O)c2)cc(OC)c1OC,25.1µM*,5.14e-07M*,1.3%,25.1µM*,0.2%,4.26e-07M*
Cn1c(=O)c2[nH]cnc2n(-c2ccccc2)c1=O,-16.5%,2.6e-08M*,?,12.6%,2.6%,2.89e-08M*
COC(=O)[C@@H]1C[C@H]1[C@@H](NC(=O)c1ccc(Br)cc1)c1ccccc1,-8.1%,/,-0.8%,16.8%,-0.5%,/
O=C(c1ccccc1)n1c(=S)nc2ccccn21,/,i,/,/,/,i
Cc1cc2oc(=O)cc(CN3CCN(Cc4ccccc4)CC3)c2cc1Cl,-3.0%,i,5.2%,10.4%,0.7%,i
O=C(Nc1cccs1)Nc1ccccc1Cl,25.1µM*,i,?,?,1.8%,i
COCCNC(=O)CN(c1cc(Cl)ccc1OC)S(C)(=O)=O,2.1%,i,-0.1%,5.8%,0.2%,i
CCOC(=O)c1cn(-c2ccccc2)nc1-c1cccnc1,-1.7%,/,/,6.9%,-0.1%,/
COC(=O)CCC(=O)Nc1sc2c(c1C#N)CCCC2,-12.2%,i,?,-21.2%,-0.2%,i
Cc1cc(N2CCCCC2)nc(SCC(=O)c2ccccc2)n1,-2.1%,i,14.3%,3.5%,2.1%,i
Cc1ccccc1OCCN1C(=O)NC2(CCc3ccccc32)C1=O (centres undefined),4.2%,6.49e-08M*,-7.0%,?,0.8%,6.65e-08M*
COc1cccc(C(=O)Nc2ccc(-c3nc4ccccc4o3)c(O)c2)c1,31.6µM*,/,8.4%,3.98µM*,6.5%,/
COC(=O)Nc1nc(C)c(C(=O)N(C)C)s1,4.2%,?,?,8.8%,3.5%,1.01e-08M*
COc1cc(-c2noc(-c3cccs3)n2)cc(OC)c1OC,-2.6%,i,10µM*,8.4%,2.9%,?
COc1ccc(Br)cc1C1CC(=O)N2CN(Cc3ccccc3)CSC2=C1C#N (centres undefined),?,/,?,2µM*,-2.2%,/
CCn1c(/C=N/n2cnnc2)nc2ccccc21,25.1µM*,/,-2.0%,31.6µM*,4.2%,/
CC(C)CN1CCC2(CC1)CCN(C(=O)c1csnn1)CC2,-3.7%,i,-4.1%,-12.5%,3.4%,i
COc1ccc(F)cc1S(=O)(=O)Nc1ccccc1C(=O)O,-10.6%,/,/,-4.7%,-0.4%,/
COc1cc2c(C)nc3onc(-c4ccccc4)c3c2cc1OC,1.4%,?,?,62.5%,-1.3%,?
O=C(CN1C(=O)c2ccccc2C1=O)NC1(C(=O)O)CCCC1,15.6%[11.4 µM],4.81e-08M*,3.5%[7.6 µM],-3.8%[11.4 µM],2.0%[11.5 µM],2.81e-08M*
Cn1cccc1C(=O)N1CCC2(CC1)CN(c1ccncc1)C2,5.6%,i,-2.4%,-6.0%,4.5%,i
CCN1C(=O)[C@H]2[C@H]3[C@H](O)[C@H](O)C/C(=N/NC(=O)OCc4ccc(OC)cc4)[C@H]3CC[C@@H]2C1=O,-3.6%[11.4 µM],/,/,-2.1%[11.4 µM],-1.7%[11.5 µM],/
SMILES,HSD17B inhib,4-MU autofl,CRE-bla Fsk,HADH2 inhib,AID923,A350 fluor
CCCN(Cc1cc2cc(C)ccc2[nH]c1=O)C(=O)c1cccc(OC)c1,?,?,?,-2.3%,1.7%,?
O=C1C(Cl)=C(Nc2ccc(S(=O)(=O)Nc3ccccn3)cc2)C(=O)c2ccccc21,1.26µM*,?,-4.2%[7.6 µM],2.51µM*,-1.0%[11.5 µM],?
COCCNC(=O)[C@@]1(Cc2ccccc2)C=C[C@@H](C)N1C(C)=O,-6.1%,/,2.5%,11.0%,-1.5%,/
N#C/C(=C\c1ccc(O)c(O)c1)C(=O)NCCc1ccccc1,20µM*,i,?,-26.9%,-2.8%,i
COC(=O)[C@@]1(Cc2ccc(OC)cc2)[C@H]2c3cc(C(=O)N(C)C)n(CCc4ccc(O)c(OC)c4)c3C[C@H]2CN1C(=O)c1ccccc1,14.6%,/,-9.0%,1.6%,0.1%,/
COc1ccc2[nH]c(=O)c(CN(C)C(=O)c3ccncc3)cc2c1,31.6µM*,1.38e-07M*,14.4%,-11.1%,0.3%,1.84e-07M*
C(=N\n1cnnc1)/c1cccc2ccccc12,?,1.51e-08M*,?,?,-0.7%,1.89e-08M*
O=C(O)C1C2C=CC3(CN(Cc4ccccn4)C(=O)C13)O2 (centres undefined),7.7%,i,0.2%,10.3%,-0.6%,?
COc1ccc(NC(=O)N(Cc2cc3cc(OC)ccc3[nH]c2=O)CC2CCCO2)cc1 (centres undefined),31.6µM*,5.38e-08M*,15.4%,9.4%,-0.5%,5.36e-08M*
Cc1nc(SCC#N)c2c(C)c(C)sc2n1,-0.8%,i,2µM*,12.0%,1.5%,i
COc1ccc(C(=O)N2CCC3(CCCN(CC(C)C)C3)CC2)cc1,-4.5%,i,-1.3%,2.7%,2.8%,i
COc1cc(/C=C/C(=O)O)ccc1O,-28.5%,/,/,/,-0.4%,/
CCN(C(=O)CN1CCN(c2ccccc2)CC1)c1c(N)n(Cc2ccccc2)c(=O)[nH]c1=O,6.9%,?,-9.6%,7.2%,0.2%,?
CCC(=O)c1cc2c(cc1NC(=O)c1ccc(C)cc1)OCCO2,-1.9%,1.52e-07M*,3.8%,-9.6%,-2.5%,1.66e-07M*
N#Cc1c(NC(=O)c2nc3ncccn3n2)sc2c1CCCCC2,-27.5%,2.38e-08M*,-3.7%,?,0.2%,1.82e-08M*
Cc1ccc(-c2nnc(CSc3nc(C)nc4sc(C)c(C)c34)o2)cc1,11.5%,i,13.2%,11.0%,-0.1%,?
CN(Cc1cc2ccccc2[nH]c1=O)S(=O)(=O)c1ccccc1,-24.4%,i,17.7%,-15.2%,0.1%,i
CC(C)NCC(O)c1ccc(O)c(O)c1 (centres undefined),18.2%,/,-4.4%,?,-0.6%,/
Cc1cc2ncn(C(=O)c3c(-c4ccccc4Cl)noc3C)c2cc1C,1.2%,/,-19.2%,9.6%,2.9%,/
N[C@@H](C(=O)O)[C@@H]1C[C@H]1C(=O)O,/,i,0.9%,-6.8%,/,i
C=CCOC(=O)COc1ccc2c(C)c(C)c(=O)oc2c1C,165.5%,/,29.5%,60.1%,-1.8%,/
CCOC(=O)c1[nH]c2ccc(OCC)cc2c1NC(=O)CN1CCN(c2ccccn2)CC1,25.1µM*,4.06e-08M*,?,?,-0.9%,5.69e-08M*
CCc1ccc(CCC(=O)O)nc1,-0.7%[11.4 µM],2.74e-07M*,?,3.5%[11.4 µM],1.2%[11.5 µM],2.63e-07M*
